HEK293 viab = GF-AFC viability counterscreen for inhibitors of alpha-synuclein gene (SNCA) expression; 0.12% of 150,000 active; HEK-293-SNCA-luc viability, GF-AFC fluorescence, 24 h; Potency, µM (top dose mostly 57.1 µM), actives largely listed as cytotoxic; also: nearly all actives have a fitted effect of over 30% in size
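Cytotoxicity counterscreen: after 24 h compound treatment of genome-edited SNCA-luciferase HEK-293 cells, live-cell protease substrate GF-AFC read by fluorescence after 30 min; activity scaled between DMSO (0%) and medium-only (-100%), curves Hill-fitted.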
SNCA expr inh = Primary qHTS assay for inhibitors of alpha-synuclein gene (SNCA) expression | 0.17% of 140,000 active | Potency, µM (top dose mostly 57.2 µM), usual class: inhibitors | HEK-293 SNCA-luciferase knock-in, luminescence, 24 h; also: nearly all actives have a fitted effect of over 45% in size
IP6K1 inhibitor = Primary qHTS assay for small molecule inhibitors of Inositol hexaphosphate kinase 1 (IP6K1). Inositol hexakisphosphate kinase 1 (Homo sapiens), Q92551. IP6K1 kinase, ADP-Glo luminescence, 2 h; stronger effect = lower value. activity change, % (series mostly up to about 58 µM). 0.81% of 140,000 active; in the data active = activity change below about -25%
Target sequence (Q92551 whole entry, looked up): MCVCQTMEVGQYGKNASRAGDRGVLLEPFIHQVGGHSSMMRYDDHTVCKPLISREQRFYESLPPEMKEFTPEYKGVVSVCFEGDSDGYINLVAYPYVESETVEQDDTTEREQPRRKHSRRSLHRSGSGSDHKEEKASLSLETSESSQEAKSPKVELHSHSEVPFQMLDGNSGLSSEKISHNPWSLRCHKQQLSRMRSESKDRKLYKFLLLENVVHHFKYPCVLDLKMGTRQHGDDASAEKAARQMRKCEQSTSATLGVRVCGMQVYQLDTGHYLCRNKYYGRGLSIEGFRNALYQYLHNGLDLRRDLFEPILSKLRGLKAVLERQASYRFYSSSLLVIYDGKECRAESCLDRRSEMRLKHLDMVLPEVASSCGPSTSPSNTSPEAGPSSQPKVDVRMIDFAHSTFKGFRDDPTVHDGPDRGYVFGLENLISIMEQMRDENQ
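ADP-Glo luminescence measures ADP made by human IP6K1 during a 2 h RT reaction with ATP/IP6 (mix at 1.3 mM/130 uM); top library doses 57.5 and 19.1 uM final.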
KDM5B inh = Primary screen for KDM5B Histone Demethylases FDH-coupled qHTS. KDM5B demethylase, FDH-coupled NADH fluorescence (FDH is formaldehyde dehydrogenase). 2.6% of 220,000 active. Lysine-specific demethylase 5B (Homo sapiens), Q9UGL1. AID 1347165, 2019. Potency, µM (doses to about 57.7 µM), actives largely listed as inhibitors; also: nearly all actives have a fitted effect of over 70% in size
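Here, H3K4me3 peptide (12.5 µM in substrate mix) is demethylated by KDM5BΔAP, 200 nM final, after 10 min compound exposure. Formaldehyde product is coupled through FDH (0.25 U/mL in mix) to NADH fluorescence; 30-min ΔRFU feeds dose-response curves.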
Large screens that a line does not name were inactive; ! = not active in a repeat. Sampled rows, rich in hits. Any-hit rate of the full collection: about 2.8%. Unless noted, calls follow the shape of the dose curve; as a rule, active = well fitted curve in the direction sought with a large enough effect; inconclusive = small, poorly fitted or top-dose-only effect, or another doubt; inactive = no such curve, though single readings can be large; an effect the other way counts as inactive or inconclusive.

O=C(C1CCCC1)N1CC2(CCN(Cc3cccnc3)C2)Cc2ccccc21 (centres undefined)	HEK293 viab inconclusive
COc1ccc(C(=O)/C=C/c2ccc(C)cc2)c(O)c1	none (no result: HEK293 viab, SNCA expr inh, IP6K1 inhibitor)
N=C(N)c1cc(I)cc([N+](=O)[O-])c1	none (no result: HEK293 viab, SNCA expr inh, IP6K1 inhibitor)
CN(C)CCN(C)C(=O)c1ccc(-c2ncc3cnc(-c4cccc(F)c4)cn23)cc1	KDM5B inh 40µM
Cc1noc(C)c1-c1cc(-c2ccccc2F)cn2cncc12	KDM5B inh 35µM
N#Cc1c(SCC(=O)NCCc2ccccc2)nc(N2CCOCC2)c2c1CCCC2	none (no result: HEK293 viab, SNCA expr inh, IP6K1 inhibitor)
COc1ccc2c(c1)CCN=C2C[C@H]1CN(C(=O)c2cccc(F)c2)CC[C@H]1CC(=O)O	KDM5B inh inconclusive
OC1(CNc2cc(C(F)(F)F)nc(N3CCCC3)n2)CCCNCC1 (centres undefined)	KDM5B inh 25µM
CC(=O)NCCNC(=O)Cn1c(C)c(Br)c2ccccc21	none (no result: HEK293 viab, SNCA expr inh, IP6K1 inhibitor)
COC[C@@H]1CN(c2cnccn2)C[C@H]1C(=O)NCCc1ccccn1	KDM5B inh 20µM
CCc1ccccc1NC(=O)c1cc2c(s1)CN(C(C)C)C2	KDM5B inh 7.1µM
O=C(Cc1ccccc1F)N1CC(Oc2ccc(-c3noc(-c4cccnc4)n3)cc2)C1	HEK293 viab inconclusive, SNCA expr inh inconclusive, KDM5B inh inconclusive
Cc1cc(CNC(=O)CC2C=CS(=O)(=O)C2)c2[nH]c(-c3ccccc3)c(C)c2c1 (centres undefined)	KDM5B inh 28µM
O=C(O)CCC(=O)N[C@H]1CCN2C(=O)c3cc(/C=C/c4ccccc4)ccc3NC(=O)[C@H]12	KDM5B inh 40µM
COc1ccc2[nH]c3c(c2c1)CCNC31CCN(Cc2ccc(F)cc2F)CC1	SNCA expr inh inconclusive, KDM5B inh 11.2µM
CCC(=O)Nc1ccc(-c2csc(NCc3ccco3)n2)cc1	none (no result: HEK293 viab, SNCA expr inh, IP6K1 inhibitor)
CC(C)C(=O)Nc1ccc(C2(C(=O)N3CCN(c4ccccn4)CC3)CCCCC2)cc1	KDM5B inh 22µM
COCCNc1ncc(-c2ccc(SC)cc2)c2c1OCC2	KDM5B inh 5.01µM
Cn1nc(C2CCCN2)c2c(C(=O)NCc3ccc(F)cc3)cc(C3CC3)nc21 (centres undefined)	KDM5B inh 79.4µM
FC(F)(F)c1ccc2c(c1)nc(-c1ccc(Cl)cc1)c1nccn12	none (no result: HEK293 viab, SNCA expr inh, IP6K1 inhibitor)
COCCNC(=O)c1ccc2c(c1)N(C)C(CC(=O)N1CCC(N)CC1)CO2 (centres undefined)	KDM5B inh 28.2µM
Cc1noc(-c2ccn3c(CNC(=O)c4cccnc4)nnc3c2)n1	SNCA expr inh inconclusive
CCOP(=O)(OCC)c1nc(Cc2ccccc2)oc1NCc1ccco1	none (no result: HEK293 viab, SNCA expr inh, IP6K1 inhibitor)
COc1cc(-c2onc(C)c2C(=O)NCCc2ccc(F)cc2)cc(OC)c1OC	KDM5B inh 28µM
C#CCN[C@H]1C[C@@H]2c3[nH]c4ccccc4c3C[C@@H](C(=O)OC)N2[C@H](c2ccc(F)cc2)C1	HEK293 viab inconclusive, SNCA expr inh inconclusive, KDM5B inh 39.8µM
Cc1ccc(C(O)CNC(=O)C2CC=CCC2)cc1 (centres undefined)	none (no result: HEK293 viab, SNCA expr inh, IP6K1 inhibitor)
O=C(N[C@H]1CCN2C(=O)c3cc(/C=C/c4ccccc4)ccc3NC(=O)[C@H]12)C1CCCC1	KDM5B inh 32µM
CC(=O)Nc1ccc2[nH]cc(C(C(=O)O)N3CCN(c4ncccc4C#N)CC3)c2c1 (centres undefined)	none (no result: HEK293 viab, SNCA expr inh, IP6K1 inhibitor)
CN1Cc2cccn2CC1CNC(=O)NC1CCCCC1 (centres undefined)	KDM5B inh 28µM
Cc1nn(CC(=O)NCC2CCCO2)c(=O)c2nc(-c3ccccc3)sc12 (centres undefined)	KDM5B inh 32µM
O=C(NCc1ccc(F)cc1)c1nc(-c2ccccc2)c2cnccn12	SNCA expr inh inconclusive, KDM5B inh 79.4µM
COc1cccc(-c2ccc3c(n2)CNC(=O)CO3)c1	KDM5B inh 32µM
COCCNC(=O)C[C@@H]1C[C@@H](C(C)C)[C@H](CNC(=O)C2CC2)C=C1C	KDM5B inh 35.5µM
O=C(NCCCc1ccccc1)c1ccc2nnc(-c3ccc(C(F)(F)F)cc3)n2c1	none (no result: KDM5B inh)
Oc1ccccc1CN1CCNc2cc(-c3ccccc3)ncc2C1	HEK293 viab inconclusive, KDM5B inh inconclusive
CCN1CCC(N2CCC(Oc3ccccc3-c3nc(-c4ccncc4)no3)C2)CC1 (centres undefined)	HEK293 viab 14µM, SNCA expr inh inconclusive
COc1cccc(NC(=O)c2cc(-c3ccccc3C(F)(F)F)nc3c2cnn3C)c1	none (no result: HEK293 viab, SNCA expr inh, KDM5B inh)
Cc1[nH]cnc1CN1CCNc2cc(-c3ccccc3)ncc2C1	SNCA expr inh inconclusive, KDM5B inh 32µM
c1cn2cc(-c3ccc4cn[nH]c4c3)nc(Nc3ccc(N4CCOCC4)cc3)c2n1	none (no result: SNCA expr inh, KDM5B inh)
CC(C)C(=O)Nc1cccc(NC2=NS(=O)(=O)c3ccccc32)c1	none
CCCNc1cc(N2CCC(CCC(=O)N3CCN(c4cccc(C)c4)CC3)CC2)ncn1	SNCA expr inh inconclusive
c1ccc(-c2noc(-c3ccn4c(CN5CCc6ccccc6C5)nnc4c3)n2)cc1	KDM5B inh 31.6µM
Cc1ccc(-c2cccc(CN3CCCC3C(=O)N3CCC(C#N)CC3)c2)cc1Cl (centres undefined)	none (no result: HEK293 viab, SNCA expr inh, KDM5B inh)
CS(=O)(=O)N(Cc1cccnc1)C1CN(C(=O)c2ccc3cc[nH]c3c2)C1	KDM5B inh 31.6µM
CCN(CC)C(=O)CC1COc2ccc(C(=O)NCCOC)cc2N1C (centres undefined)	KDM5B inh 28µM
O=C(NC1CC1)c1nc(-c2cccnc2)c2ccccn12	KDM5B inh 89µM
CCOCC1(C)COc2ccc(C(=O)NCc3ccc(F)cc3)cc2N1 (centres undefined)	KDM5B inh inconclusive
O=C(Nc1ncc(-c2cccc(F)c2)c2c1OCC2)c1ccncc1	none
COc1ccc(OC)c(NC(=O)N2CCN(c3ccc(=O)n(-c4ccccc4)n3)CC2)c1	none (no result: HEK293 viab, SNCA expr inh, IP6K1 inhibitor)
C[S+](=O)([O-])c1ccc(-c2cc3c(cn2)CN(Cc2ccccc2)CCN3)cc1	KDM5B inh 28µM
COc1cccc(Nc2ccc3c(n2)C(C)(C(=O)NCC2CC2)CN(C)C3)c1 (centres undefined)	HEK293 viab inconclusive, KDM5B inh 35µM
O=C(NCCCN1CCCC1=O)c1ccc(-c2ncc3cnc(-c4ccccc4)cn23)cc1	KDM5B inh 32µM

Bioassay records as filed in PubChem BioAssay.
